TDP1 inh: qHTS Assay for Inhibitors of Tyrosyl-DNA Phosphodiesterase (TDP1); 0.28% of 350,000 active; Tyrosyl-DNA phosphodiesterase 1 (Homo sapiens), Q9NUW8; recombinant TDP1, AlphaScreen DNA substrate cleavage; Potency, µM (titrated, usually from 130 µM), usual class: inhibitors; also: nearly all actives have a fitted effect of over 40% in size
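Compounds were preincubated with Tdp1 (1 nM final) for 15 min at room temperature before substrate (15 nM final) started a 5 min reaction; beads (10 ug/ml final) were then added for 10 min before AlphaScreen detection.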
KAT2A inh: qHTS Assay for Inhibitors of GCN5L2; AID 504327, 2011; Potency, µM (top dose mostly 58.9 µM), actives largely listed as inhibitors; GCN5L2 HAT assay, ThioGlo1 CoA-SH fluorescence; 0.21% of 390,000 active
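Free CoA generated was detected with ThioGlo1 (50uM) fluorescence at Ex340nm/Em540nm, read immediately and after 20 min at room temperature. Enzyme, 20 nM in HEPES pH 7.5 buffer, saw compounds 15 min before adding 75uM H3(1-25) peptide and 70uM acetyl-CoA.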
TDP1 cell CPT: qHTS for Inhibitors of human tyrosyl-DNA phosphodiesterase 1 (TDP1): qHTS in cells in presence of CPT | chicken DT40 Tdp1-/-;hTDP1 cells + 20 nM CPT, ATP luminescence, 48 h | 12% of 420,000 active | Potency, µM (titrated, usually from 46.2 µM), most hits filed as inhibitors; also: nearly all actives have a fitted effect of over 55% in size
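Chicken DT40 Tdp1-/- cells stably complemented with human TDP1 were seeded at 400 cells/well in medium containing 20 nM camptothecin, exposed to pin-transferred compounds, and grown at 37 °C for at least 48 hr. Viability was read as ATP luminescence.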
VDR inh: Inhibitors of the vitamin D receptor (VDR): qHTS; Vitamin D3 receptor (Homo sapiens), P11473; VDR-SRC2-3 peptide fluorescence polarization, 2 h; Potency, µM, actives largely listed as inhibitors; 0.93% of 400,000 active
Target sequence (P11473 whole entry, looked up): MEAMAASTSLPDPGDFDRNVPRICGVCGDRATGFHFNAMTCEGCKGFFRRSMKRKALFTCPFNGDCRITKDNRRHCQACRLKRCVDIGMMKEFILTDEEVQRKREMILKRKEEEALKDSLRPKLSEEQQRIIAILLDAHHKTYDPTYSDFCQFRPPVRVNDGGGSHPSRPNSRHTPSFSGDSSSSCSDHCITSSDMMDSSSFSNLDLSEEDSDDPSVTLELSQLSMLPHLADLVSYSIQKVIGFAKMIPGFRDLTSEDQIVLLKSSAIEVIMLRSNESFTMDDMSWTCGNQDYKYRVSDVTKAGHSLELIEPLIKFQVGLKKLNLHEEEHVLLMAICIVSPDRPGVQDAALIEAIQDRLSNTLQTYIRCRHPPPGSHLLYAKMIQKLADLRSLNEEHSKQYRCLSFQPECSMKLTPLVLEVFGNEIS
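Compounds are added to VDR with labelled SRC2-3 coactivator peptide and held 2 h at room temperature. Inhibition of the VDR–peptide interaction is then read as a change in fluorescence polarization.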
TDP1 cell noCPT: qHTS for Inhibitors of human tyrosyl-DNA phosphodiesterase 1 (TDP1): qHTS in cells in absence of CPT; DT40 Tdp1-/- hTDP1 cells, no CPT, ATP luminescence, 48 h; Potency, µM (top dose mostly 46.2 µM), most hits filed as inhibitors; 15% of 420,000 active; AID 686978, 2013; also: nearly all actives have a fitted effect of over 55% in size
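Camptothecin absent (DMSO only). Human TDP1-complemented DT40 knockout cells, 400 cells/well, 37 °C for minimum 48 hr; ATP measured via CellTiter-Glo, 30 min dark incubation, luminescence.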
PLK1 PBD inh: qHTS for Inhibitors of PLK1-PDB (polo-like kinase 1 - polo-box domain): Primary Screen; Serine/threonine-protein kinase PLK1 (Homo sapiens), P53350; AID 720504, 2013; Potency, µM, usual class: inhibitors; 2.8% of 360,000 active; Plk1 PBD binding of FITC phosphopeptide, fluorescence polarization; also: series mostly up to about 57 µM; nearly all actives have a fitted effect of over 65% in size
Numbers stand for hits; – = inactive; ? = inconclusive; · = no result given; [ ] = another dose, or the depositor's remark. Compounds with a hit are over-represented: about 18% of the library has one in this group of screens. Calls follow the shape of the dose curve; as a rule, active = well fitted curve in the direction sought with a large enough effect; inconclusive = small, poorly fitted or top-dose-only effect, or another doubt; inactive = no such curve, though single readings can be large; an effect the other way counts as inactive or inconclusive.

SMILES | TDP1 inh | KAT2A inh | TDP1 cell CPT | VDR inh | TDP1 cell noCPT | PLK1 PBD inh
COc1cccc(Nc2ncc3nc(C)c(=O)n(C[C@H]4CCCO4)c3n2)c1 | · | – | – | – | – | ·
O=C(Nc1nnc(-c2ccncc2)s1)C1CCCO1 (stereo not drawn) | – | – | – | – | – | 21.2µM
CN(C)CCNc1ncnc2c1ncn2[C@H]1CN(Cc2ccc(-c3ccccc3)cc2)C[C@@H](CO)O1 | · | · | 29.1µM | · | 20.6µM | –
Cc1ccc(NC(=O)CCCn2c3ccccc3c(=O)c3cc(C)ccc32)c(Br)c1 | –[12.3 µM] | – | ? | – | 15µM | ·
CC(C)CN(C(=O)CSc1nn(-c2ccc(Cl)cc2)c(=S)s1)C1CCS(=O)(=O)C1 (stereo not drawn) | ? | – | ? | – | 18µM | –
CC1(C)C=Cc2c(cc3occ(-c4ccc5c(c4)OCO5)c(=O)c3c2O)O1 | – | – | – | – | – | ·
COc1cc(S(=O)(=O)O)c(C)cc1N=Nc1c(O)ccc2cc(S(=O)(=O)O)ccc12 | · | · | – | · | ? | ·
CCC(=O)N1CCN(c2ccc(NC(=O)COc3ccc(C)cc3C)cc2)CC1 | – | – | ? | – | 18µM | –
CN(C)c1nc(NCc2ccccc2)nc(N/N=C/c2ccccc2F)n1 | – | – | · | · | · | ·
CCOC(=O)N1CCN(C(=O)CN(c2ccccc2OC)S(=O)(=O)c2ccc(C)cc2)CC1 | – | – | – | – | – | –
O=C(NC(=S)Nc1nc2ccc(F)cc2s1)c1ccco1 | – | – | 4.11µM | – | 2.91µM | –
CCCOc1ccccc1OCC(=O)Nc1cc(Cl)ccc1-n1cncn1 | –[0.505 µM] | – | ? | – | ? | –
COc1ccc(NC(=O)CSC2CC(=O)N(c3ccc4c(c3)OCCO4)C2=O)cc1 (stereo not drawn) | – | – | 20.6µM | – | 23.1µM | –
CC(NC(=O)Nc1ccc(Cl)cc1)c1ccccc1 (stereo not drawn) | · | – | ? | – | 25.9µM | –
O=C(Nc1nc2c(s1)CCCC2)c1cccc(S(=O)(=O)N2CCCc3ccccc32)c1 | – | – | 25.9µM | – | 23.1µM | –
CCC1CCCCN1C(=O)Cn1c(=O)n(CCCC(=O)NCc2ccco2)c(=O)c2sccc21 (stereo not drawn) | – | – | – | – | – | ?
COc1ccccc1-n1cc(-c2ccc(C)cc2)nc1S(=O)(=O)CC(=O)Nc1ccccc1C(F)(F)F | – | – | ? | – | 16.4µM | ·
Cc1scc(-c2n[nH]c(=S)n2Cc2ccccc2)c1C | – | – | – | – | – | –
O=C(O)c1cc(-c2ccco2)nc2ccccc12 | · | ? | – | 79.4µM | – | ?
CCOc1ccccc1CNC(=O)c1ccc2c(c1)sc1nc(-c3cccc(OC)c3)cn12 | – | – | 8.2µM | – | 8.2µM | ·
COc1ccc(NC(=O)c2cc(C3CCCCN3S(=O)(=O)c3ccccc3)on2)c(C)c1 (stereo not drawn) | · | · | ? | · | 8.2µM | –
CC(=O)Nc1ccc(S(=O)(=O)N2CCN(S(=O)(=O)c3ccccc3)CC2)cc1 | · | – | – | – | – | –
O=C(CSc1c2c(nc3cc(Cl)ccc13)CCCC2)NCc1ccco1 | – | – | 23.1µM | – | 16.4µM | –
CCCNc1nc(Cl)nc(NCc2cccnc2)n1 | · | – | – | – | ? | –
CCC(=O)N1CCCC(C(=O)Nc2nc3ccccc3[nH]2)CC1 (stereo not drawn) | · | · | – | · | – | –
SMILES | TDP1 inh | KAT2A inh | TDP1 cell CPT | VDR inh | TDP1 cell noCPT | PLK1 PBD inh
CCc1ccc2c(c1)c(=O)c(C(=O)c1ccc(C)cc1)cn2CC(=O)Nc1ccc2c(c1)OCCO2 | · | – | – | – | – | ·
C[C@@]12C(=O)Nc3ccc(Br)cc3C(=O)N1[C@H]1c3cc(Cl)ccc3OC[C@@H]1[C@@H]2c1ccccc1 | – | – | ? | – | 18µM | –
Cc1ccc(C)c(NC(=O)CN(C)C(C)C(=O)N2CC(C)CC(C)C2)c1 (stereo not drawn) | – | – | – | – | ? | –
COc1ccc(CCNC(=O)CN(c2ccccc2OC)S(=O)(=O)c2ccc(C)cc2)cc1 | – | – | 20.6µM | – | 23.1µM | –
Cc1ccc(C(=O)NC(=O)CSc2nncn2C)cc1 | – | – | – | – | – | –
CC12CCC(=O)C=C1CCC1C3CC(O)C(O)(C(=O)CO)C3(C)CC(O)C12F (stereo not drawn) | · | · | – | – | – | –
CCn1c(NCCO)nc2c(c1=O)C(C)(CC)Cc1ccccc1-2 (stereo not drawn) | – | – | ? | – | 16.4µM | –
Clc1ccccc1CNc1ncnc2c1nc1n2CCCC1 | – | – | ? | – | ? | ·
Cc1nn(C)c(C)c1C(C)NC(=O)c1cc(COc2cncc(Cl)c2)on1 (stereo not drawn) | – | – | – | – | – | –
CCN1CCC(C(=O)NC(c2ccc(F)cc2)c2ncccc2C)CC1 (stereo not drawn) | · | · | – | · | – | –
Cc1ccccc1CN1c2ccccc2-c2nc(SCC(=O)Nc3cc(F)ccc3F)ncc2S1(=O)=O | – | – | ? | – | 10µM | ·
Cc1ccc(C)c(OCCC(=O)OCC(=O)Nc2cc(S(=O)(=O)N3CCCCC3)ccc2C)c1 | – | – | – | – | – | –
CCN1CCN(c2nc(Nc3ccccc3)nc(N)c2[N+](=O)[O-])CC1 | – | – | – | – | – | –
COc1ccc2c(c1)C(=NNc1ccc(C(=O)O)cc1)c1cc(OC)ccc1-2 | · | ? | ? | – | 23.1µM | ?
O=C(CC1(O)C(=O)N(Cc2ccccc2)c2ccc(Br)cc21)c1ccccc1 (stereo not drawn) | · | – | 15µM | – | 5.8µM | ·
CC(=O)c1cccc(NC(=O)C2Cc3c(-c4cccc(C(N)=O)c4)ccnc3O2)c1 (stereo not drawn) | · | · | 16µM | · | 16µM | –
CSc1ccccc1OCc1cc(C(=O)N(C)Cc2nonc2C)no1 | – | – | ? | – | ? | –
O=C(Nc1nc2cc3c(cc2s1)OCCO3)c1ccncc1 | – | – | ? | ? | 23.1µM | 21.2µM
CNC(=O)c1ccc(Nc2nnc(-c3ccc(C)c(S(=O)(=O)N(C)C)c3)c3ccccc23)cc1 | –[12.3 µM] | – | – | – | ? | ·
c1ccc(Cn2c3ccccc3c3nnc(SCCN4CCCCC4)nc32)cc1 | – | – | 23µM | – | 23µM | –
CCC1CCCCN1S(=O)(=O)c1ccc(NC(=O)c2cccs2)cc1 (stereo not drawn) | – | – | 23.1µM | – | 16.4µM | –
COc1ccc(F)cc1C(=O)C1CCCN(C(=O)c2cccc(N(C)C)c2)C1 (stereo not drawn) | · | – | ? | – | ? | –
Cc1cnc(C)c(-c2cc(F)cc3c2OC(CNC(=O)Cc2ccccc2C)C3)n1 (stereo not drawn) | · | · | –[9.04 µM] | · | ? | ·
COC(=O)[C@@H](c1ccccc1Cl)N1CCc2sccc2C1 | – | – | ? | ? | ? | ·
